Results from ChEMBL document CHEMBL3988442, “University of Dundee, Small-Polar-MMV Screening Library” (2021).
For some assays here: Results with a measured potency or affinity are listed apart.

How the values were obtained:
Parameters in all cases: scale not given: direction of the effect not stated beside the values
[1] = biological target: Protein translocase subunit SecA (Escherichia coli (strain K12)) (UniProt P10408); assay: Assay to Identify E. coli SecA ATPase Inhibitors; assay type: functional; conditions: 30 µM
Chain of Protein translocase subunit SecA (Escherichia coli (strain K12)) (P10408 whole entry): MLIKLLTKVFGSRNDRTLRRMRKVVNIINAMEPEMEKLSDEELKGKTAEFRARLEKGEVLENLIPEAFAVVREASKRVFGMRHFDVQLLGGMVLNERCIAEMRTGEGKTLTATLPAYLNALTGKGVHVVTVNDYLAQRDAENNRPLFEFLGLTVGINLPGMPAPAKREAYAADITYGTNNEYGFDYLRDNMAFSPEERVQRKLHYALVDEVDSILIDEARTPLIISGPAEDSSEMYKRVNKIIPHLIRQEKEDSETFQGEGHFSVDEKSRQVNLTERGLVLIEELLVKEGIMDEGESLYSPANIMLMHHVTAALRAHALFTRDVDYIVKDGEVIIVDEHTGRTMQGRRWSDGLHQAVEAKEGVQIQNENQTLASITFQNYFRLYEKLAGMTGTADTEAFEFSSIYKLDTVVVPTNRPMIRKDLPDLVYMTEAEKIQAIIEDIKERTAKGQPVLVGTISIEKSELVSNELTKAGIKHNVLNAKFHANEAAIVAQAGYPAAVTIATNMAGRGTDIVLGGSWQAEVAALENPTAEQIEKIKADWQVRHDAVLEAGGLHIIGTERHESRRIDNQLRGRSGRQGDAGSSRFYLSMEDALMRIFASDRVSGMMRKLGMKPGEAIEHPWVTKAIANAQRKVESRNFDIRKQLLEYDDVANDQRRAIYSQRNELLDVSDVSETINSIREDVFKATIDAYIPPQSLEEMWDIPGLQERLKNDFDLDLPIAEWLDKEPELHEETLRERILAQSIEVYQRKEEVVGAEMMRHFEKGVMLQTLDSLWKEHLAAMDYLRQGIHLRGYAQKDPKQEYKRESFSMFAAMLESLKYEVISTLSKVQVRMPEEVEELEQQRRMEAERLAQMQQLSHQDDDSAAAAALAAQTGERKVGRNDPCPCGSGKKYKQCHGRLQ

[2] = biological target: T1, Ubiquitin-activating enzyme e1, putative (Leishmania donovani (strain BPK282A1)) (UniProt E9BSI1); assay: Leishmania donovani Ubiquitin Activating Enzyme (LdE1); assay type: functional; conditions: 30 µM
T1 sequence (whole entry): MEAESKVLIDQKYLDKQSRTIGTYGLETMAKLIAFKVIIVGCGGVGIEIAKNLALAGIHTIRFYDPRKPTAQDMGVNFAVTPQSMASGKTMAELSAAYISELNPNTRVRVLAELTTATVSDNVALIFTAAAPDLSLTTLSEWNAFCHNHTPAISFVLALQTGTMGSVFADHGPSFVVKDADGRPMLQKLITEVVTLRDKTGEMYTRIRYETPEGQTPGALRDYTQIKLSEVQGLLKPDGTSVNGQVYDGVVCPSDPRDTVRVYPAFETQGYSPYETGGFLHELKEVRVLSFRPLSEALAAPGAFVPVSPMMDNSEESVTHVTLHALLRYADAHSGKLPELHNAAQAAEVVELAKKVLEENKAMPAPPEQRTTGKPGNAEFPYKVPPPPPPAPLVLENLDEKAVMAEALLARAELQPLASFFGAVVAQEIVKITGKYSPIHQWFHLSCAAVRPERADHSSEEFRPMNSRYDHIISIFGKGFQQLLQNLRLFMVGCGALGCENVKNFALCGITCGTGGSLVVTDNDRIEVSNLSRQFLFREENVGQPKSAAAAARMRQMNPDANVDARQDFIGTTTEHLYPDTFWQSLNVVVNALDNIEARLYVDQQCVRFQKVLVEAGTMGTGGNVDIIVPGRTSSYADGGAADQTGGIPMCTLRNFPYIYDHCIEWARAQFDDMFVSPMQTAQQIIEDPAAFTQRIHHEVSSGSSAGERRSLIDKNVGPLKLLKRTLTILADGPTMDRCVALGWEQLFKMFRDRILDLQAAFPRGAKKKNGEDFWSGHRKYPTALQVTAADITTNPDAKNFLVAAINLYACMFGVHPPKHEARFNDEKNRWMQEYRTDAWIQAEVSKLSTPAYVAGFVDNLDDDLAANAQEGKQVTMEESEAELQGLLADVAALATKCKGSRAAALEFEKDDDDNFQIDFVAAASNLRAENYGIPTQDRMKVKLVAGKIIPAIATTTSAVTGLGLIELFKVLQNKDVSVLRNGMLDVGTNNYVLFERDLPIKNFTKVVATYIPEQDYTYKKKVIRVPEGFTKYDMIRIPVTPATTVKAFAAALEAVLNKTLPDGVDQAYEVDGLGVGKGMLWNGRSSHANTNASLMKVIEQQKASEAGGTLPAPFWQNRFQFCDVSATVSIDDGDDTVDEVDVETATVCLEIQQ

[3] = biological target: AMP-activated protein kinase, AMPK (Homo sapiens) (UniProt P54646+O43741+P54619+Q9UGJ0+Q9Y478+Q13131+Q9UGI9); assay: AMP-dependent Kinase enzyme assay. An in vitro enzyme assay that detects ADP turnover that is directly proportional to AMPK activity. This uses naive AMPK that is activated during the assay with MK-8722; assay type: functional; conditions: 30 µM
[4] = biological target: Sialic acid-binding Ig-like lectin 9 (Homo sapiens) (UniProt Q9Y336); assay: Hs-Siglec9 ALPHAscreen SOP 20170721; conditions: 10 µM
Chain of Sialic acid-binding Ig-like lectin 9 (Homo sapiens) (Q9Y336 whole entry): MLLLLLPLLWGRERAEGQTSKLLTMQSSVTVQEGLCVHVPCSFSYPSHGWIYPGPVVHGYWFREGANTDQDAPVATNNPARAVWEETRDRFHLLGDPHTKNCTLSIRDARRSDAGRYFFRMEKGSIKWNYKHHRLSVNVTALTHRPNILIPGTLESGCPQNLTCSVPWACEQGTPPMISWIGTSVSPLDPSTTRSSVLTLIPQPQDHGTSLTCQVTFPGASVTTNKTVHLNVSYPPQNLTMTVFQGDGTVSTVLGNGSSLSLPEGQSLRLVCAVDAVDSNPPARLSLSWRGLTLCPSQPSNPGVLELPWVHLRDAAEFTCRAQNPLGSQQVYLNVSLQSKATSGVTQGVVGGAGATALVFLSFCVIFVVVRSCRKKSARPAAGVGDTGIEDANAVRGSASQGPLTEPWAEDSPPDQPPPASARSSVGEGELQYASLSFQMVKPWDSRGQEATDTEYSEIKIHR

Trypanosoma cruzi = assay: Trypanosoma cruzi phosphomannomutase and mannose-1-phosphate guanylyltransferase assay; assay type: functional; conditions: 10 µM
[5] = biological target: T2, Arginase-2, mitochondrial (Homo sapiens) (UniProt P78540); assay: in vitro enzyme assay to detect the production of urea directly proportional to the activity of Arginase II; assay type: functional; conditions: 33.3 µM; note: in the data most compounds retested in dose-response had high values
T2 sequence (whole entry): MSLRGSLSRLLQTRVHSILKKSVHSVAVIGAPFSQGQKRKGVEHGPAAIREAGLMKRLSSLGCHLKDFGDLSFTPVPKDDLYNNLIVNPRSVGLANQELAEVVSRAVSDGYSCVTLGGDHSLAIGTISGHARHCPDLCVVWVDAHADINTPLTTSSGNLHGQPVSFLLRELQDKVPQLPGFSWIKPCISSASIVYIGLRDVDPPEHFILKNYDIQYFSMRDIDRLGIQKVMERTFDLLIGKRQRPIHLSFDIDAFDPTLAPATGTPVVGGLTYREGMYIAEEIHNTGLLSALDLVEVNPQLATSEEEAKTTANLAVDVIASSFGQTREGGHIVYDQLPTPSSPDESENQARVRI

[6] = biological target: T3, Proteasome subunit beta (Trypanosoma cruzi) (UniProt O96673); assay: Trypanosoma cruzi proteasome chymotrypsin-like activity (TcProtChymo) assay.; note: in the data most compounds retested in dose-response had high values; assay type: functional; conditions: 9.37 µM
T3 sequence (whole entry): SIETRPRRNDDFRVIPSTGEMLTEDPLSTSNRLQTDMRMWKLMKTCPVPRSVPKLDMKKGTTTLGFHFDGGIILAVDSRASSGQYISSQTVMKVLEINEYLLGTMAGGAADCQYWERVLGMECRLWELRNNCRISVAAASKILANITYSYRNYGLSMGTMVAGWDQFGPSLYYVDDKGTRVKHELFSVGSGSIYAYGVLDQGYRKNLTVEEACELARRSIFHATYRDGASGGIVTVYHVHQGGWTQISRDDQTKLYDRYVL

Homo sapiens = organism: Homo sapiens; assay: To identify inhibition of the IFN signalling (Jak-Stat) pathway via expression of an eGFP reporter gene under the control of an IFN-stimulated response element (ISRE) containing MxA promoter.; assay type: functional; conditions: 30 µM
[7] = biological target: T4, Tyrosyl-tRNA synthetase, putative (Trypanosoma cruzi (strain CL Brener)) (UniProt Q4DSP6); assay: Trypanosoma cruzi tyrosyl tRNA synthetase (TcYRS) _High Tyrosine SOP; assay type: functional; conditions: 30 µM; note: in the data most compounds retested in dose-response had high values
T4 sequence (whole entry): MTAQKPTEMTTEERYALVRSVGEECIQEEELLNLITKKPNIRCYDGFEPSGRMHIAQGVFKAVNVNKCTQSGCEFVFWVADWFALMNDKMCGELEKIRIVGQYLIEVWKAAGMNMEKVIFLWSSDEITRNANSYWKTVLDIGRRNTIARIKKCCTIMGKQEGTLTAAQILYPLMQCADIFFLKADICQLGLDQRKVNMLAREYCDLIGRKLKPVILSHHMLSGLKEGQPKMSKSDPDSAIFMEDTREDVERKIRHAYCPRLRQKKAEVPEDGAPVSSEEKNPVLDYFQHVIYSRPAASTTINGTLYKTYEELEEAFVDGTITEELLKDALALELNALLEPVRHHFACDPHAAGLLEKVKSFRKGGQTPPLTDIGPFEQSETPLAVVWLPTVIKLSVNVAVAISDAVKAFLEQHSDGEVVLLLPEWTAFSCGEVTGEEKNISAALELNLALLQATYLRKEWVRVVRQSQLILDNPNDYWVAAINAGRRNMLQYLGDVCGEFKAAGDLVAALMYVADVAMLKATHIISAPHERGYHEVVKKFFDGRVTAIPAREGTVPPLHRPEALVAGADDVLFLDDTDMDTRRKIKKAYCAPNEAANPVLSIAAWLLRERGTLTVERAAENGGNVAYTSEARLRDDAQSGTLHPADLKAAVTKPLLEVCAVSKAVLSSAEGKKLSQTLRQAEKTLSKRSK

[8] = biological target: T4, Tyrosyl-tRNA synthetase, putative (Trypanosoma cruzi (strain CL Brener)); assay: Trypanosoma cruzi tyrosyl tRNA synthetase (TcYRS) SOP; assay type: functional; conditions: 30 µM
[9] = biological target: Chromo domain-containing protein 1 (Saccharomyces cerevisiae (strain ATCC 204508 / S288c) (Baker's yeast)) (UniProt P32657); assay: ScCHD-1 Enzyme Inhibition Assay; assay type: functional; conditions: 30 µM; note: in the data most compounds retested in dose-response had high values
Chain of Chromo domain-containing protein 1 (Saccharomyces cerevisiae (strain ATCC 204508 / S288c) (Baker's yeast)) (P32657 whole entry, the tested form may be a part): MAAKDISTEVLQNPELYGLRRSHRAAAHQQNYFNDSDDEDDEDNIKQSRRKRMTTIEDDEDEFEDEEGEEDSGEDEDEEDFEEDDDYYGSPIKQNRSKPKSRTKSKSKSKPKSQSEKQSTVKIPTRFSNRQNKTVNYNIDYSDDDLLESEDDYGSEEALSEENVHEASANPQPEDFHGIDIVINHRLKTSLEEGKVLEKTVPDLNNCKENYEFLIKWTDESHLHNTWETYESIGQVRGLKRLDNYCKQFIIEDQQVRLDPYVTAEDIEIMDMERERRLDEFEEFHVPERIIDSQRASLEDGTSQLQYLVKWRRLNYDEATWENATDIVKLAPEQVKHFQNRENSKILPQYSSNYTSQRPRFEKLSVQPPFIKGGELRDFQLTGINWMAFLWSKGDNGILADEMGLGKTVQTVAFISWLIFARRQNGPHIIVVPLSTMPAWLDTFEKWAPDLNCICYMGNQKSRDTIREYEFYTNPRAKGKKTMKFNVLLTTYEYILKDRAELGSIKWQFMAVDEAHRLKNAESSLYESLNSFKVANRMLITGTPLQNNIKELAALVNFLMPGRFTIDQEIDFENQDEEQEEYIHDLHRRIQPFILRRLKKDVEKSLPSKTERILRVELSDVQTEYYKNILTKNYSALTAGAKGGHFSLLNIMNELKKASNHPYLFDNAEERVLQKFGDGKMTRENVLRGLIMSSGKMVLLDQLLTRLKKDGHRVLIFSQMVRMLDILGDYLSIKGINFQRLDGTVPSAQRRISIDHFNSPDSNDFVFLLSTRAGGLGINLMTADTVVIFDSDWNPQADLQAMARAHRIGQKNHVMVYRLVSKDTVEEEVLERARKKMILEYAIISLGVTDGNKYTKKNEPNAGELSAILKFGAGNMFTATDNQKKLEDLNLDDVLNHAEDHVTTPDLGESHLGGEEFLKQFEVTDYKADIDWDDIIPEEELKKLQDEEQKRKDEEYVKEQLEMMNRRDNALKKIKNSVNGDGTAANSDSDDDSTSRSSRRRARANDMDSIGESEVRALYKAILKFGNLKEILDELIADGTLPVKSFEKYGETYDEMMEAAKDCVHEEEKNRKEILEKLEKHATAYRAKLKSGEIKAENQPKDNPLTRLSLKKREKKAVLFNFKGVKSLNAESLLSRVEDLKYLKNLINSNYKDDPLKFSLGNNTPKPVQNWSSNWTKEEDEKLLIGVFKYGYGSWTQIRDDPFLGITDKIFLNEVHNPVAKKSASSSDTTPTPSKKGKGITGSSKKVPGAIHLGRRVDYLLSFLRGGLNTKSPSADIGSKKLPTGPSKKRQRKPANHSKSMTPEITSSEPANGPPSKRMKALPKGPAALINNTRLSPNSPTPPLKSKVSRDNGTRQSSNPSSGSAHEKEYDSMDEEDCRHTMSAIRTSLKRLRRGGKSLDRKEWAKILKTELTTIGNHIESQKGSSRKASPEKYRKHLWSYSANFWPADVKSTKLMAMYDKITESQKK

| Structure (SMILES) | Percent Effect [1] | Percent Effect [2] | Percent Effect [3] | Percent Effect [4] | Percent Effect (Trypanosoma cruzi) | Percent Effect [5] | Percent Effect [6] | Percent Effect (Homo sapiens) | Percent Effect [7] | Percent Effect [8] | Percent Effect [9] |
| --- | --- | --- | --- | --- | --- | --- | --- | --- | --- | --- | --- |
| COCCCNC(=O)CCn1nc(C)c2ccccc21 | -3.61% | 6.67% | 0.569% | 3.25% | -6.09% | -6.16% | 15% | 2.4% | 3.17% | 2.56% | -8.28% |
| O=C(C1SCCc2sccc21)N1CCC(O)CC1 (configuration not stated) | -4.42% | -5.41% | 2.06% | 0.929% | -6.25% | 0.833% | 6.34% | 5.86% | 5.94% | 1.22% | 1.03% |
| CCC1CCCCCN1C(=O)c1nnc2ccccc2c1N (configuration not stated) | -4.89% | 2.63% | 3.98% | -3.48% | -2.82% | 0% | 9.11% | 7.13% | 0% | 2.6% | -1.43% |
| Cc1cccc(OCCC(=O)N2CCCN(CC(N)=O)CC2)c1C | -3.47% | 17.7% | -7.09% | 14.1% | 1.6% | -3.42% | 4.34% | -12.7% | 1.48% | 16.5% | -5.52% |
| O=C(c1cccs1)N1C[C@H]2CC[C@@]3(N=C(c4ccccc4)NC3=O)[C@H]2C1 | -1.64% | 7.79% | 0.0999% | 7.14% | -2.06% | -4.14% | 13.3% | 9.87% | 1.07% | 13.6% | -0.884% |
| c1ccc(OCCCN2CCN(c3ccc4nncn4n3)CC2)cc1 | -7.97% | -18.2% | -5.57% | 15.6% | 8.61% | -5.69% | 17.6% | 47.8% | 18.4% | 24.4% | -1.5% |
| CN1CC2(CCN(Cc3ccoc3)CC2)COc2ccccc2S1(=O)=O | -0.535% | 2.7% | -0.665% | 1.6% | -3.23% | 5.21% | 14.8% | 4.83% | 7.53% | 13.6% | -2.59% |
| COc1ccc(N2CCC(C(=O)/N=c3/[nH]ccs3)CC2)nn1 | -5.79% | 1.33% | 5.74% | 6.32% | 0.589% | -13.9% | 11.3% | 44.8% | 5.29% | 12.8% | -12.7% |
| CC1COCCN1Cc1nc(-c2cccc(Br)c2)no1 (configuration not stated) | -3.43% | 13.5% | 7.49% | 1.61% | -8.4% | 2% | 17.7% | 24.7% | 0.493% | 1.24% | -8.7% |
| CCC(=O)NC1CCN(c2cccc(CC)c2)CC1 | -7.28% | 3.8% | 2.12% | -4.76% | 1.13% | -1.5% | 4.97% | 16.9% | 3.12% | -10.1% | -27.3% |
| COc1cccc(OCC2CCCN(C3CCN(C(C)=O)CC3)C2)c1 (configuration not stated) | -0.921% | 5.41% | 0.304% | -4.78% | -3.67% | 1.43% | 18.4% | -5.82% | 4.76% | 12.2% | -2.6% |
| COCC1COCCC12CCN(C(=O)CCOc1ccccc1)CC2 (configuration not stated) | -3.35% | 2.7% | 0.684% | -3.94% | 8.2% | -2.5% | 6% | -0.428% | 8.91% | 6.1% | 1.14% |
| O=C1CC(c2cccc(O)c2)c2c(c(C(=O)O)cn2-c2ccccc2)N1 (configuration not stated) | -3.46% | 1.33% | -385% | 1.46% | -3.34% | -5.81% | 14.6% | 7.35% | 0% | -5.13% | -11.7% |
| CSC(C)C(=O)N1CCCN(Cc2cnn(C(C)C)c2)CC1 (configuration not stated) | 1.59% | 21.6% | -6.76% | -4.41% | -10.3% | 2% | 19.1% | 7.04% | 8.37% | 11.1% | -4.54% |
| CN(C)C(CNC(=O)c1cc2c([nH]c1=O)CCCC2=O)c1ccsc1 (configuration not stated) | -5.23% | 16.2% | -3.65% | 17.4% | 4.55% | -0.554% | 2.51% | 1.27% | 5.94% | 18.3% | 45% |
| O=C(c1cnc(-c2ccco2)s1)N1CCCC1Cn1cccn1 (configuration not stated) | -4.62% | 3.8% | 8.45% | 0.321% | 2.97% | 1.5% | 9.09% | 13% | 7.29% | 5.06% | 0.437% |
| CS(=O)(=O)CCNC(=O)C1(c2cccc(Cl)c2)CCCCC1 | -7.1% | -1.39% | 0.793% | -3.56% | -1.46% | -2.65% | 6.14% | 13.7% | -4.21% | -7.69% | -0.434% |
| Cc1ccc(-c2noc(CN3CCOC(CN(C)C)C3)n2)cc1F (configuration not stated) | -2.58% | -8.11% | -2.88% | 2.97% | -3.99% | -4.25% | -0.539% | 20.6% | 1.98% | -1.22% | 2.19% |
| CN(Cc1ccsc1)C(=O)Nc1ccc(S(=O)(=O)N(C)C)cc1 | -1.98% | 17.7% | -2.37% | -9.54% | -1.79% | -0.38% | -0.0819% | -7.23% | 6.4% | 21.5% | -6.52% |
| Cc1cccc(NC2CCN(C(=O)Nc3cc(C)on3)CC2)n1 | -3.9% | 12.7% | -3.67% | 8.79% | 5.57% | 0.76% | 1.39% | -22.6% | 4.43% | 16.5% | -8.82% |
| CC(Cn1ccnc1)NC(=O)NCCc1ccc2c(c1)OCCO2 (configuration not stated) | -3.57% | 18.2% | -10.2% | -0.77% | -10.1% | 0.712% | 15.7% | 31.7% | 4.85% | 2.44% | -8.39% |
| c1ccc(Cn2cc3c(n2)C(CNCc2ccco2)OCC3)nc1 (configuration not stated) | -3.96% | 2.7% | 0.188% | 3.43% | -4.49% | 4.17% | 2.79% | -8.58% | 4.95% | 11% | -1.79% |
